{"source": "PubChem BioAssay (EPA / NIEHS)", "note": "A structure can be active in one record and inactive in another. Calls of active or inactive are those of the source. The calls were made as follows: active = hit-call score of the fitted dose curve at least 0.9, where 1 is the maximum; inactive = score below 0.9.", "data": [{"biological_target": "Paired box protein Pax-6 (Homo sapiens) (UniProt P26367)", "sequence (P26367 whole entry, looked up)": "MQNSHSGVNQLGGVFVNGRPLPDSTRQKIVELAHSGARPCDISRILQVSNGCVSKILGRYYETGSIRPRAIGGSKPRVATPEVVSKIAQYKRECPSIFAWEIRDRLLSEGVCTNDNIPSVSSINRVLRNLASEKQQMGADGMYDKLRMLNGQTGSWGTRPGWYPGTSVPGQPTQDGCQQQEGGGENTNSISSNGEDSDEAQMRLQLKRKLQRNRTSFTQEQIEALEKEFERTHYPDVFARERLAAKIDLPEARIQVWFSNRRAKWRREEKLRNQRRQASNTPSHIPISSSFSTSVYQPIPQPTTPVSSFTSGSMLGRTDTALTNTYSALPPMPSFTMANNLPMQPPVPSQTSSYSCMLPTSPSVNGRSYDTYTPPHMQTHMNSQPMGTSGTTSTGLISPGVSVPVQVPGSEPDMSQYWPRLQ", "test": "ATG_Pax6_CIS: Attagene CIS-FACTORIAL HepG2 Assay for human Paired Box 6 (PAX6) (AID 2282956)", "conditions": "HepG2 CIS-FACTORIAL PAX6 reporter transcription, RNA readout; actives raise or lower the signal", "experimental": "ATG_CIS is a cell-based, multiplexed-readout assay that uses HepG2, a human liver cell line, with measurements taken at 24 hours after chemical dosing in a 24-well plate.ATG_Pax6_CIS is one of 52 assay component(s) measured or calculated from the ATG_CIS assay. It is designed to make measurements of mRNA induction, a form of inducible reporter, as detected with fluorescence intensity signals by Reverse transcription polymerase chain reaction (RT-PCR) and Capillary electrophoresis technology.Data from the assay component ATG_Pax6_CIS was analyzed into 1 assay endpoint. This assay endpoint, ATG_Pax6_CIS, was analyzed with bidirectional fitting relative to DMSO as the negative control and baseline of activity. Using a type of inducible reporter, measures of mRNA for gain or loss-of-signal activity can be used to understand the reporter gene at the transcription factor-level as they relate to the gene PAX6. Furthermore, this assay endpoint can be referred to as a primary readout, because this assay has produced multiple assay endpoints where this one serves a reporter gene function. To generalize the intended target to other relatable targets, this assay endpoint is annotated to the dna binding intended target family, where the subfamily is paired box protein.\nHuman liver HepG2 cells are transiently transfected with multiple reporter transcription units (MRTUs) in 6-well plates using FuGene 6 reagent (Roche; 3 ml FuGene/1 mg DNA). The MRTU constructs are regulated by a cis-regulating element (promoter). […] A major difference between the CIS and TRANS system is that in CIS activities of endogenous TFs are measured, whereas the TRANS assay evaluates changes in activities of exogenous, chimeric NR-Gal4 proteins. […] At the end of 24 hour incubation, total RNA was isolated using TriZol reagent (Invitrogen). The isolated RNA is then reverse-transcribed using oligo(dT) primer and Mo-MLV reverse transcriptase (Invitrogen) with DNAse I (Ambion) treatment for 30 min. The one-tenth of the produced cDNA was amplified by PCR using Taq DNA polymerase (Invitrogen) and two reporter sequence-specific primers. The PCR products were fluorescently labeled by primer extension with 6-arboxyfluorescein (6-FAM) 5'-labeled reporter sequence-specific primer (2 min at 95 C, 20 s at 68 C and 10 min at 72 C) and these products were digested with 5U of HpaI (New England Biolabs) for 2h at 37 C. The fragments were purified using Qiaquick PCR columns (Qiagen), analyzed on an ABI 3130xL genetic analyzer (Applied Biosystems) with peak positions identified by using a set of X-rhodamine (ROX)-labeled MapMarker1000 molecular weight standards (BioVentures). The raw capillary electrophoresis data was processed using Attagraph software (Attagene).", "values": [{"compound": "CC(Br)C(=O)O", "note": "(stereo not given)", "outcome": "inactive"}, {"compound": "Nc1ccc(Cl)cc1C(=O)c1ccccc1", "AC50": "29.6 µM (active)"}, {"compound": "Clc1ccc(COC(Cn2ccnc2)c2ccc(Cl)cc2Cl)cc1", "note": "(stereo not given)", "outcome": "inactive"}, {"compound": "NC(=S)Nc1ccccc1", "outcome": "inactive"}, {"compound": "COc1ccc(C=O)cc1", "outcome": "inactive"}, {"compound": "ClCc1cccnc1", "AC50": "75.4 µM (active)"}, {"compound": "COP(=S)(OC)Oc1c(Cl)cc(C)cc1Cl", "outcome": "inactive"}, {"compound": "C=C(C)C#N", "outcome": "inactive"}, {"compound": "O=C1C2(Cl)C3(Cl)C4(Cl)C(Cl)(Cl)C5(Cl)C3(Cl)C1(Cl)C5(Cl)C24Cl", "note": "(stereo not given)", "outcome": "inactive", "AC50": "15.7 µM (active)"}, {"compound": "C=CCc1ccc(OC)cc1", "outcome": "inactive"}, {"compound": "O=C(O)Cc1ccccc1", "outcome": "inactive"}, {"compound": "CC(C)c1cccc(C(C)C)c1O", "outcome": "inactive"}, {"compound": "C=CC(=O)N(C)C", "outcome": "inactive"}, {"compound": "O=C1C(Cl)=C(Cl)C(=O)c2ccccc21", "outcome": "inactive"}, {"compound": "Nc1cccc(Cl)c1", "outcome": "inactive"}, {"compound": "O=C(OC1CCCCC1)c1ccccc1C(=O)OC1CCCCC1", "outcome": "inactive"}, {"compound": "CC(=[OH+])/C=C(/C)[O-].CC(=[OH+])/C=C(/C)[O-].CC(=[OH+])/C=C(/C)[O-].[Al]", "outcome": "inactive"}, {"compound": "c1ccc(N=NNc2ccccc2)cc1", "AC50": "125 µM (active)"}, {"compound": "CCCCCCCCC(=O)NCc1ccc(O)c(OC)c1", "outcome": "inactive"}, {"compound": "ClC(Cl)=C(Cl)C(Cl)=C(Cl)Cl", "outcome": "inactive"}, {"compound": "ClC1=C(Cl)[C@]2(Cl)[C@H]3[C@H]([C@H]4C=C[C@H]3C4)[C@@]1(Cl)C2(Cl)Cl", "outcome": "inactive"}, {"compound": "CC(C)OC(=O)Nc1ccccc1", "outcome": "inactive"}, {"compound": "CC(C#N)CCC#N", "note": "(stereo not given)", "outcome": "inactive"}, {"compound": "COC[C@H](C)N(C(=O)CCl)c1c(C)csc1C", "outcome": "inactive"}, {"compound": "CCSC(C)CC1CC(=O)C(C(CC)=NOC/C=C/Cl)=C(O)C1", "note": "(stereo not given)", "outcome": "inactive"}, {"compound": "O=C(Cl)c1ccc(Cl)cc1", "outcome": "inactive"}, {"compound": "Cc1ccc2ccccc2c1C", "outcome": "inactive"}, {"compound": "CC(C)C1CCC(Cc2ccc(Cl)cc2)C1(O)Cn1cncn1", "note": "(stereo not given)", "outcome": "inactive"}, {"compound": "COP(=S)(OC)Oc1cc(Cl)c(Cl)cc1Cl", "outcome": "inactive"}, {"compound": "CCOC(=O)CP(=O)(OCC)OCC", "outcome": "inactive"}, {"compound": "Cn1sc(Cl)cc1=O", "outcome": "inactive"}, {"compound": "Nc1ccc(N=Nc2ccc(-c3ccc(N=Nc4c(S(=O)(=O)O)cc5cc(S(=O)(=O)O)c(N=Nc6ccccc6)c(O)c5c4N)cc3)cc2)c(N)c1", "outcome": "inactive"}, {"compound": "COc1ccc(C=O)cc1OC", "outcome": "inactive"}, {"compound": "Cl/C=C\\C[N+]12CN3CN(CN(C3)C1)C2", "outcome": "inactive"}, {"compound": "CCCCCCCCCl", "outcome": "inactive"}, {"compound": "N#Cc1ccccn1", "outcome": "inactive"}, {"compound": "O=Cc1cccc(Oc2ccccc2)c1", "outcome": "inactive"}, {"compound": "Fc1ccc(C2(Cn3cncn3)OC2c2ccccc2Cl)cc1", "note": "(stereo not given)", "outcome": "inactive"}, {"compound": "CC(C)(C)CC(C)(C)c1ccc(O)cc1", "outcome": "inactive"}]}]}
